Measurements taken from the supplement of paper PMC8726507.
Unmarked numbers belong to inactive results.

system: Plasmodium falciparum NF54-HGL (transmission to Anopheles stephensi); assay: percentage of barcode signal found in uninfected mosquitoes (transmission-blocking activity); higher = stronger blocking of transmission to mosquito, active = 80 or more; conditions: 10 µM; gametocyte preincubation time 24 h; readout time post-feed 8 days
Method: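 The mixture was fed to Anopheles stephensi in 96-well plates as blood meals tagged with DNA-barcoded Asaia bacteria. Eight days later, mosquitoes were classed infected or uninfected by luminescence (mean + 5 SD of unfed controls). Barcodes were quantified by Luminex MagPlex-TAG in the pooled uninfected and infected Asaia cultures, background-corrected, and the score is % of barcode signal in uninfected mosquitoes = 100*Iu/(Iu+Ii).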

Going from `CN1CCN(c2cc(-c3ccc(F)cc3)nc(-c3ccncc3)n2)CC1` to `COc1cncc(-c2cncc(N3CCN(c4ccncc4)CC3)n2)c1`, the “percentage of barcode signal found in uninfected mosquitoes” value (“percentage of barcode signal found” for short) rises from 1.2% to 63.9%.

Going from `COc1ccc(N(CCc2cccc(C)n2)C(=O)C2CCCCC2)cc1` to `CNc1snc(C)c1C(=O)NCCOc1ccc(OC)cc1`, the “percentage of barcode signal found” value falls from 29.5% to 25.3%.

Compared with `COC(=O)c1cccc2oc(-c3cccc(OC)c3NC(=O)c3cc(-c4ccccc4)on3)nc12`, `CC(C)n1ncc2c(C(=O)NCC(c3cccs3)N3CCOCC3)cc(-c3ccccc3)nc21` (configuration not stated) is lower in “percentage of barcode signal found” value: 31% for the first, 29.6% for the second.

Going from `NCCCC(N)(C(=O)O)C(F)F` (configuration not stated) to `COc1cc(NC(C)CCCN)c2ncccc2c1` (configuration not stated), the “percentage of barcode signal found” value rises from 37.7% to 48.2%.

First: Cc1nn2c(O)c3c(nc2c1-c1ccc(F)cc1)CCCC3
Second: Cc1nn2c(=O)c3c([nH]c2c1-c1ccc(Cl)cc1)CCCC3
The “percentage of barcode signal found” value of the first is lower: 9.19% for the first, 40.4% for the second.

Compared with `Oc1c(I)cc(I)c2cccnc12`, `Nc1ncnc2c1c(Cc1cccc3ccccc13)nn2CC1CCNCC1` is higher in “percentage of barcode signal found” value: -1.81% for the first, 74.2% for the second.

Compared with `CC(=O)NC[C@H]1CN(c2ccc(N3CCSCC3)c(F)c2)C(=O)O1`, `CN1CCN(CCCOc2ncc(Nc3ncc(-c4ccc(C(F)(F)F)c(F)c4)nc3C(N)=O)cn2)CC1` is higher in “percentage of barcode signal found” value: 24.7% for the first, 75.6% for the second.

Compared with `Cc1cc(Nc2ccncc2)n2nc(C)c(-c3ccccc3Cl)c2n1`, `c1ccc(Oc2ccc(-c3cc(C4CCOCC4)[nH]n3)cc2)cc1` is lower in “percentage of barcode signal found” value: 53.9% for the first, 10.6% for the second.

With `O=C(c1ccc(NCCO)cc1)C1C[C@H]1c1ccc(Cl)cc1` (some centres not stated) the “percentage of barcode signal found” value was 39.6%.
